Experimental data taken from PubChem BioAssay (NCI).
The panel holds about 83,000 compounds, 20% with a hit somewhere; the sample as a whole holds those more often.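 Values shown are percent growth following 48 h exposure of cells in 96-well plates to a single concentration of compound; below 10 was considered active.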 Values without a mark were called inactive. Calls of active or inactive are those of the source.

Tested on: RXF 393 renal
Experiment: NCI-60 one-dose screen, 48 h (100 = growth as untreated, 0 = no growth, -100 = all killed)
Details: 10 µM unless noted

Compound | growth
CC(C)(C)CC(C)(C)c1ccc(OCCOCCSC(=N)N)cc1 | -36.3% (active)
CCCOC(=O)c1nc(N(CC2CCCCC2)C(=O)NC)sc1/N=C/c1ccccc1 | -8.78% (active)
CC12CCC(O)CC1=CCC1C2CCC2(C)C3=NN=CC3CC12 (configuration not stated) | 102%
COC(=O)c1cc([N+](=O)[O-])cc([N+](=O)[O-])c1Cl | 91.4%
CC(=O)Nc1ccc(C(=O)CCl)cc1 | 83.2%
Oc1ccccc1N=Cc1ccccc1 | 117%
O=[N+]([O-])c1cc(-c2ccccc2)c(O)c([N+](=O)[O-])c1 | 99.1%
CN(Cc1ccccc1)c1ccc(SC#N)cc1 | 68.3%
O=[N+]([O-])C=C(c1ccccc1)c1ccccc1 | 78.5%
CC1CC(C)(C)OB(OC(C)CC(C)(C)OB2OC(C)CC(C)(C)O2)O1 (configuration not stated) | 116%

Tested on: SF-268 CNS
Experiment: as above
Details: 10 µM unless noted

Compound | growth
Cc1ccc(Nc2ccc(O)c3c2C(=O)c2c(O)ccc(Nc4ccc(C)cc4)c2C3=O)cc1 | 114%
CCOc1ccc2c(c1)/C(=C\C=C\C1CC(C)C3CC(OCC)CCC3N1CC)CC(C)N2CC (configuration not stated) | 21.7%
COc1ccc(C(Cn2ccnc2)Sc2ccc(Cl)c(Cl)c2)cc1 (configuration not stated) | 90.9%
Oc1ccc(Cl)cc1C(c1cc(Cl)ccc1O)C(Cl)(Cl)Cl | 20.2%
CCc1cccc(CC)c1N1C(=O)C=CC1=O | 97.6%
CCCC[n+]1c(/C=C\c2c(OC)cc(OC)cc2OC)ccc2ccccc21 | 22%
Cc1nn(CCO)c(C)c1N=[N+]([O-])c1c(C)nn(CCO)c1C | 81.3%
O=C1C(=O)c2cccnc2-c2ncccc21 | -94.5% (active)
COC(=O)c1ccc(=O)c2nc3/c(=C/O)c(O)cc(=O)c3[nH]c12 | 14.5%
COc1cc(OC)c(/C=C/c2c3ccccc3cc[n+]2C)c(OC)c1 | 26.3%
CC(C)(C)CC(C)(C)c1ccc(OCCOCCSC(=N)N)cc1 | 69%
CC(=O)C1Cc2ccccc2C1=O (configuration not stated) | 103%
O=C1C=C(Cl)C(=O)c2ccccc21 | 93.2%
CCCOC(=O)c1nc(N(CC2CCCCC2)C(=O)NC)sc1/N=C/c1ccccc1 | 32%
Cc1nc([N+](=O)[O-])c(Sc2nncc(-c3ccccc3)n2)n1C | 93.5%
Cc1nnc(N/N=C/c2ccc([N+](=O)[O-])o2)[nH]c1=O | 19.4%
CC12CCC(O)CC1=CCC1C2CCC2(C)C3=NN=CC3CC12 (configuration not stated) | 105%
Nc1ccc(-c2ccc(N)c(S(=O)(=O)O)c2)cc1S(=O)(=O)O | 103%

Compound | growth
CCCCCCCCCCCCN1C(C)=CS/C1=C\C=C\c1scc(C)[n+]1CCCCCCCCCCCC | 40.3%
O=C1CSC(=S)N1Cc1cccnc1 | 107%
CCC[CH2][Sn]1([CH2]CCC)[O]C2C(CO)OC(n3ccc(N)nc3=O)C2[O]1 (configuration not stated) | -89.2% (active)
CCCCCCCCCCCC[N+]1(CCCCCCCCCCCC)CCCC(C)C1 (configuration not stated) | -87.7% (active)
CN(C)c1ccc(/C=C/c2ccnc3ccccc23)cc1 | 70%
CCCCCCCCCCCCNCCCc1ccccc1 | 80.6%
CC(=O)Nc1ccc(C(=O)CCl)cc1 | 81.2%
O=C1C=CC(O)=CC1=P(c1ccccc1)(c1ccccc1)c1ccccc1 | 100%
Oc1ccccc1N=Cc1ccccc1 | 89.9%
CCCCOS(=O)(=O)c1ccccc1 | 105%
O=[N+]([O-])c1cc(-c2ccccc2)c(O)c([N+](=O)[O-])c1 | 79%
CCCCCCC1N=C(N)N=C(N)N1c1cccc(Cl)c1 (configuration not stated) | 19.6%
O=[n+]1c2ccccc2n([O-])c2cc(Cl)ccc21 | 28.1%
N#CC1c2ccccc2C=CN1C(=O)CCCl (configuration not stated) | 104%
CN(Cc1ccccc1)c1ccc(SC#N)cc1 | 85%
O=[N+]([O-])C=C(c1ccccc1)c1ccccc1 | 85.7%
CC1CC(C)(C)OB(OC(C)CC(C)(C)OB2OC(C)CC(C)(C)O2)O1 (configuration not stated) | 102%
CCCCCCCCCCCC[n+]1ccccc1 (tested in a mixture with another compound) | -8.98% (active)

Tested on: SF-295 CNS
Experiment: as above
Details: 10 µM unless noted

Compound | growth
Cc1ccc(Nc2ccc(O)c3c2C(=O)c2c(O)ccc(Nc4ccc(C)cc4)c2C3=O)cc1 | 104%
Oc1ccc(Cl)cc1C(c1cc(Cl)ccc1O)C(Cl)(Cl)Cl | 10.1%
CCc1cccc(CC)c1N1C(=O)C=CC1=O | 106%
CCCC[n+]1c(/C=C\c2c(OC)cc(OC)cc2OC)ccc2ccccc21 | -74.7% (active)
Cc1nn(CCO)c(C)c1N=[N+]([O-])c1c(C)nn(CCO)c1C | 100%
O=C1C(=O)c2cccnc2-c2ncccc21 | 2.62% (active)
COC(=O)c1ccc(=O)c2nc3/c(=C/O)c(O)cc(=O)c3[nH]c12 | 6.32% (active)
COc1cc(OC)c(/C=C/c2c3ccccc3cc[n+]2C)c(OC)c1 | -32.3% (active)
CC(C)(C)CC(C)(C)c1ccc(OCCOCCSC(=N)N)cc1 | 36.9%
CC(=O)C1Cc2ccccc2C1=O (configuration not stated) | 100%
O=C1C=C(Cl)C(=O)c2ccccc21 | 97.4%
CCCOC(=O)c1nc(N(CC2CCCCC2)C(=O)NC)sc1/N=C/c1ccccc1 | 15.1%
Cc1nc([N+](=O)[O-])c(Sc2nncc(-c3ccccc3)n2)n1C | 144%
Cc1nnc(N/N=C/c2ccc([N+](=O)[O-])o2)[nH]c1=O | -40.4% (active)
Nc1ccc(-c2ccc(N)c(S(=O)(=O)O)c2)cc1S(=O)(=O)O | 115%
COC(=O)c1cc([N+](=O)[O-])cc([N+](=O)[O-])c1Cl | 101%

Compound | growth
CCCCCCCCCCCCN1C(C)=CS/C1=C\C=C\c1scc(C)[n+]1CCCCCCCCCCCC | -21.5% (active)
O=C1CSC(=S)N1Cc1cccnc1 | 120%
CCCCCCCCCCCC[N+]1(CCCCCCCCCCCC)CCCC(C)C1 (configuration not stated) | -77.1% (active)
CN(C)c1ccc(/C=C/c2ccnc3ccccc23)cc1 | 31.7%
CCCCCCCCCCCCNCCCc1ccccc1 | 102%
CC(=O)Nc1ccc(C(=O)CCl)cc1 | 102%
O=C1C=CC(O)=CC1=P(c1ccccc1)(c1ccccc1)c1ccccc1 | 107%
Oc1ccccc1N=Cc1ccccc1 | 111%
CCCCOS(=O)(=O)c1ccccc1 | 120%
CCCCCCC1N=C(N)N=C(N)N1c1cccc(Cl)c1 (configuration not stated) | 13.8%
O=[n+]1c2ccccc2n([O-])c2cc(Cl)ccc21 | 63.5%
CN(Cc1ccccc1)c1ccc(SC#N)cc1 | 95.4%
O=[N+]([O-])C=C(c1ccccc1)c1ccccc1 | 89.3%
CC1CC(C)(C)OB(OC(C)CC(C)(C)OB2OC(C)CC(C)(C)O2)O1 (configuration not stated) | 105%
CCCCCCCCCCCC[n+]1ccccc1 (tested in a mixture with another compound) | -35.1% (active)
